Data on seven compounds can be found in PubChem BioAssay (NCI).

About 83,000 compounds went through this panel and 20% of them were active in at least one assay; those are over-represented in the sample as a whole.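 Cell lines were cultured in 96-well plates, exposed to a single compound concentration, and assessed for percent growth 48 hours later.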 A number with no mark means an inactive call. Activity calls are given as the source filed them. Rule for the calls: active = growth percent below 10; inactive = the rest.

Among the test systems are HCT-15 colon; HT29 colon; SNB-75 CNS; SNB-19 CNS; U251 CNS; PC-3 prostate; SK-MEL-5 melanoma; UACC-62 melanoma; LOX IMVI melanoma; SK-MEL-28 melanoma; SK-MEL-2 melanoma; EKVX NSCLC; SN12C renal; UO-31 renal; TK-10 renal; ACHN renal; CAKI-1 renal; A498 renal; CCRF-CEM leukemia; MOLT-4 leukemia.
Holding throughout (test): NCI-60 one-dose screen, 48 h (100 = growth as untreated, 0 = no growth, -100 = all killed)
Common to all, as to conditions: 10 µM unless noted

In the case of `CCCc1cc(CCC)n2nc(N)nc2n1`, the growth is 107% with HCT-15 colon; 108% with HT29 colon; 95.6% with SNB-75 CNS; 113% with SNB-19 CNS; 110% with U251 CNS; 96.9% in the assay with PC-3 prostate. The growth was 107% with SK-MEL-5 melanoma; 111% in the assay with UACC-62 melanoma; 105% with LOX IMVI melanoma; 105% in the assay on SK-MEL-28 melanoma; 128% in the assay with SK-MEL-2 melanoma; 115% in the assay on EKVX NSCLC. The growth with SN12C renal was 101%; in the assay with UO-31 renal, 129%; in the assay on TK-10 renal it was 114%; with ACHN renal, 101%; in the assay on CAKI-1 renal, 95.3%; with A498 renal, 96%. The growth in the assay on CCRF-CEM leukemia was 93.1%; in the assay on MOLT-4 leukemia it was 94.8%.

Consider `COc1cc(CNC(=O)CCCC/C=C/C(C)C)ccc1OCc1cn(-c2cccc([N+](=O)[O-])c2)nn1`, for which the growth in the assay with HCT-15 colon was 77.9%; with HT29 colon, 88.9%; in the assay with SNB-75 CNS, 92%; with SNB-19 CNS it was 68.2%; in the assay on U251 CNS it was 85.3%; in the assay with PC-3 prostate it was 82.2%. Besides, the growth in the assay on SK-MEL-5 melanoma was 93.2%; in the assay on UACC-62 melanoma, 70.1%; in the assay on LOX IMVI melanoma, 92.9%; with SK-MEL-28 melanoma, 106%; in the assay with SK-MEL-2 melanoma, 88.4%; in the assay with EKVX NSCLC it was 95.1%. Further, the growth was 89.5% with SN12C renal; 74.7% in the assay on UO-31 renal; 105% in the assay with TK-10 renal; 81.7% in the assay on ACHN renal; 79% in the assay on CAKI-1 renal; 78.9% with A498 renal. Besides, the growth in the assay with CCRF-CEM leukemia was 90.2%; in the assay with MOLT-4 leukemia it was 86.6%.

For `CC(CN)[C@@H]1CC[C@]2(CO)CC[C@]3(C)[C@H](CC[C@@H]4[C@@]5(C)CCC(NCCO)C(C)(C)[C@@H]5CC[C@]43C)[C@@H]12` (stereo not given in full), the growth in the assay with HCT-15 colon was 38.4%; in the assay on HT29 colon it was 1.25% (active); in the assay with SNB-75 CNS it was 59.5%; with SNB-19 CNS it was 78.5%; with U251 CNS, 18.4%; in the assay on PC-3 prostate, 69.4%. Also, the growth is 32.9% with SK-MEL-5 melanoma; 91.9% with UACC-62 melanoma; -64.4% (active) with LOX IMVI melanoma; -5.2% (active) with SK-MEL-28 melanoma; 94.4% with SK-MEL-2 melanoma; 73% with EKVX NSCLC. Further, the growth is 80.1% in the assay with SN12C renal; 69.7% in the assay on UO-31 renal; 93.4% in the assay on TK-10 renal; 95% with ACHN renal; 59.9% in the assay on CAKI-1 renal; 87.2% with A498 renal. Further, the growth is 6.44% (active) in the assay on CCRF-CEM leukemia and 18.3% in the assay on MOLT-4 leukemia.

As to `COc1ccc(-c2csc(NC(=O)CSc3nc(C)cc(=O)[nH]3)n2)cc1`, the growth with HCT-15 colon is 102%; in the assay with HT29 colon, 107%; in the assay with SNB-75 CNS it was 95.9%; with SNB-19 CNS it was 89.3%; in the assay on U251 CNS, 102%; in the assay on PC-3 prostate it was 94.9%. The growth is 96.7% in the assay on SK-MEL-5 melanoma; 87.7% in the assay on UACC-62 melanoma; 96.3% in the assay on LOX IMVI melanoma; 106% with SK-MEL-28 melanoma; 103% with SK-MEL-2 melanoma; 96.1% in the assay on EKVX NSCLC. Further, the growth with SN12C renal is 98.2%; with UO-31 renal, 99%; in the assay with TK-10 renal, 107%; with ACHN renal, 105%; with CAKI-1 renal, 109%; in the assay on A498 renal, 103%. Also, the growth was 106% with CCRF-CEM leukemia and 110% in the assay with MOLT-4 leukemia.

As to `COc1cc(C)cc(-c2c(-c3cc(N4CC(O)C4)nc(-c4cccnc4)n3)cnn2C)c1`, the growth with HCT-15 colon is 77.4%; in the assay on HT29 colon it was 88.3%; in the assay with SNB-75 CNS it was 82.5%; in the assay with SNB-19 CNS, 91.4%; in the assay with U251 CNS, 91.3%; in the assay with PC-3 prostate, 82.5%. For the same compound, the growth with SK-MEL-5 melanoma was 69.8%; in the assay with UACC-62 melanoma, 73.1%; with LOX IMVI melanoma, 52.9%; in the assay on SK-MEL-28 melanoma, 92.5%; in the assay with SK-MEL-2 melanoma, 113%; with EKVX NSCLC, 91.7%. The growth is 77.8% in the assay with SN12C renal; 76.7% in the assay on UO-31 renal; 99.5% in the assay on TK-10 renal; 66.5% in the assay with ACHN renal; 94.5% in the assay on CAKI-1 renal; 72.8% in the assay on A498 renal. Besides, the growth was 78.9% with CCRF-CEM leukemia and 94.6% with MOLT-4 leukemia.

Take `C#C[C@]1(O)CC[C@H]2[C@@H]3CC=C4c5sc(-c6cccc(C)c6)nc5CC[C@]4(C)[C@H]3CC[C@@]21C`: the growth is 56.6% in the assay on HCT-15 colon; 38.8% in the assay with HT29 colon; 13.8% in the assay on SNB-75 CNS; 86.7% with SNB-19 CNS; 71.8% in the assay with U251 CNS; 40.5% in the assay on PC-3 prostate. In addition, the growth is 82.5% with SK-MEL-5 melanoma; 77.3% in the assay with UACC-62 melanoma; 55% with LOX IMVI melanoma; 55.9% with SK-MEL-28 melanoma; 86.9% in the assay with SK-MEL-2 melanoma; 68% in the assay on EKVX NSCLC. Also, the growth in the assay on SN12C renal was 71.3%; in the assay with UO-31 renal, 34.1%; with TK-10 renal, 110%; with ACHN renal it was 63.7%; with CAKI-1 renal, 27.2%; in the assay with A498 renal it was 94.9%. The growth in the assay with CCRF-CEM leukemia is 49.6%; with MOLT-4 leukemia, 44.2%.

With `CC1=C([Se]CC(OC(=O)[C@@H](CO)NC(=O)OC(C)(C)C)C(=O)NCCCCCC(=O)OCc2ccccc2)C(=O)c2ccccc2C1=O` (stereo not given in full), the growth in the assay with HCT-15 colon is -45.8% (active); in the assay with HT29 colon, -67.5% (active); with SNB-75 CNS, -99.6% (active); in the assay with SNB-19 CNS, -87% (active); with U251 CNS, -85.8% (active); in the assay on PC-3 prostate, -72.6% (active). The growth in the assay on SK-MEL-5 melanoma is -89.9% (active); in the assay on UACC-62 melanoma, -76% (active); in the assay on LOX IMVI melanoma, -76.6% (active); with SK-MEL-28 melanoma, -89.1% (active); in the assay on SK-MEL-2 melanoma, -79.9% (active); in the assay with EKVX NSCLC it was -75.5% (active). The growth was -72.9% (active) in the assay on SN12C renal; -99.8% (active) with UO-31 renal; -95.8% (active) with TK-10 renal; -83.3% (active) with ACHN renal; -86.5% (active) with CAKI-1 renal; 31.2% in the assay with A498 renal. In addition, the growth in the assay with CCRF-CEM leukemia is -8.88% (active); with MOLT-4 leukemia, -21.6% (active).
